Hit rate of the full screen: of about 50,000 compounds, about 800 (1.6%) showed an effect of 50% or more. This is one part of a sample in which strong results are shown more often than they occur.

Sequence of Bcl-2-like protein 10 (Homo sapiens) (Q9HD36 whole entry, looked up): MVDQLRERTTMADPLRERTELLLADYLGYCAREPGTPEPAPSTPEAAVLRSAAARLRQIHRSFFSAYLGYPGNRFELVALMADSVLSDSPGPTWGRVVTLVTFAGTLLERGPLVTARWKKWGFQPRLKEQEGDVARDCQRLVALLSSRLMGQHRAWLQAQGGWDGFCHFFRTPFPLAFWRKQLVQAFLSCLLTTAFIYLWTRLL

The test concerns the target Bcl-2-like protein 10 (Homo sapiens) (UniProt Q9HD36). Kind of test: Phenotype converters, Bcl-B/TR3 peptide binding displacement, primary biochemical FP (AID 1240).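 Note: 0% = Bcl-B with tracer peptide and DMSO and 100% = tracer peptide lacking Bcl-B.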 As to conditions: GST-Bcl-B / FITC-TR3 peptide fluorescence polarization; stronger effect = higher value; compound at 3.75 mg/L. Background: Fluorescence polarisation rises when a labelled molecule tumbles more slowly, as on binding a larger partner.
As for `CCc1ccc(NC(=O)C(=O)NCc2ccccc2OC)cc1`, the displacement turned out to be 6.8%.
The value for `O=C(Cn1c(-c2ccccc2)c[n+]2ccsc12)c1ccc([N+](=O)[O-])cc1` was 13.8%.
The value for `CCn1c(O)c(/C=N/N=C/c2ccccc2)c2ccc(C3=NNC(=O)CC3)cc21` was 119%.
With `CCOn1c(=O)c(-c2ccccc2)[n+]([O-])c2ccccc21`, the displacement was 18.9%.
The value for `O/N=C/c1cn(-c2ccccc2)nc1-c1ccc(Cl)cc1` was -3.8%; that for `O=C1NC(=O)N(c2ccc(Cl)cc2)C(=O)/C1=C/c1ccc(-c2ccc(Cl)cc2[N+](=O)[O-])o1` was 10.6%; that for `Cc1cccc(-n2c(C)cc(C=C3C(=O)NC(=S)NC3=O)c2C)c1` was 72.3%.
The value for `CSc1ccccc1NC(=O)c1ccc([N+](=O)[O-])cc1` was 10.7%; that for `CCOc1ccc2oc(-c3ccccc3)c(C(=O)O)c2c1` was 5.4%; that for `Cn1c(=O)cc2c3c(c(N4CCCC4)ccc31)C(=O)c1ccccc1-2` was 38.2%.
The value for `O=C1OC(c2cccs2)=N/C1=C\c1cccc(Cl)c1Cl` was 29.5%; that for `Cc1ccc2nc(-c3ccc(OC(=O)c4ccccc4F)cc3)sc2c1` was 76.4%.
As for `CC(=O)/C=C/c1oc2ccc([N+](=O)[O-])cc2c1-c1ccc(C)o1`, the displacement is 80.9%.
The value for `O=C(COc1ccccc1)Nc1ccc2nn(-c3ccc(Cl)cc3)nc2c1` was 6.3%.
The value for `COc1cc(/C=C2\C(=O)NC(=O)N(c3ccc(C)cc3)C2=O)ccc1OCc1ccc([N+](=O)[O-])cc1` was 70%; that for `COc1cc(C(=O)N2CCN(Cc3cccc(Oc4ccccc4)c3)CC2)cc(OC)c1OC` was 132%.
The value for `N#C/C(=C\c1ccc(-c2cccc([N+](=O)[O-])c2)o1)C(=O)N1CCOCC1` was -3.5%.
As to `COc1ccc(-c2nc(NC(=O)c3ccccc3F)sc2-c2ccc([N+](=O)[O-])cc2)cc1`, the displacement is 13.6%.
Consider `O=c1[nH]c(O)c(C=Nc2ccc(F)c(F)c2)c(=O)[nH]1`, for which the displacement was found to be 166%.
As for `Cc1ccc(-c2csc(N)c2C(=O)OC(C)C)cc1`, the displacement amounted to -1.9%.
`Cc1ccc(-n2cc(/C=c3\sc4nc5cc(C)c(C)cc5n4c3=O)cn2)cc1C`: the displacement is -8.9%.
The value for `COC(=O)C1=C(C)N(C)C(C)=C(C(=O)OC)C1c1ccc(Br)cc1` was -10.8%; that for `COc1ccc(NC(=O)C/C(C)=N/NC(=O)c2cnccn2)cc1` was -21.6%; that for `CCOc1ccc(NC(=O)CC2S/C(=N\N=C\c3ccc(O)c(OC)c3)NC2=O)cc1` (stereo not drawn) was 9.6%.
Take `Cc1ccc(/C=C(\C#N)c2nc(-c3ccc([N+](=O)[O-])cc3)cs2)o1`: the displacement was 3.5%.
The value for `CCCCOC(=O)c1cccc(NC(=O)c2cc3ccccc3oc2=O)c1` was 1.7%; that for `C=CCOc1ccc(/C=C/C(=O)c2ccc(Cl)cc2)cc1` was -2.1%.
The value for `Cc1cc(C)nc(SCC(=O)NN=C2CCCCCC2)n1` was 3.9%.
For the compound `Cc1cc(/C=C2\SC(=O)NC2=O)c(C)n1C1CCCCC1`, the displacement is 8.2%.
Regarding `O=C(NCc1ccccc1)C(O)(c1ccc(F)cc1)c1ccc(F)cc1`, the displacement came to -12.1%.
The value for `CCOC(=O)C1=C(C)N=c2s/c(=C\c3ccc(NC(C)=O)cc3)c(=O)n2C1c1ccc(OC)c(OC)c1` (stereo not drawn) was 88.9%; that for `FC(F)(F)c1cc(/C=C/c2ccccc2)no1` was 7.7%.
The value for `COC(=O)c1ccc(/C=C2\N=C(c3ccc(C(C)(C)C)cc3)OC2=O)cc1` was 11.1%.
Regarding `COc1ccc(CCN=Cc2c(C(F)(F)F)[nH]n(-c3nc4ccccc4s3)c2=O)cc1OC`, the displacement was determined as 69.9%.
Take `Cc1ccc(S(=O)(=O)Nc2ccccc2C(=O)Nc2ccccc2)cc1`: the displacement is 9.6%.
The value for `CCOC(=O)C1=C(C)N=C2SCCN2C1c1ccccc1` (stereo not drawn) was -10.4%.
The value for `N#Cc1c(-c2ccccc2)cc(-c2ccc(Br)cc2)nc1N` was 8.8%.
The value for `O=C1C(=O)N(c2ccccc2Br)C(=O)N1c1cccc(Cl)c1` was 5.7%; that for `COc1ccc(/C=N/Nc2ncc(Br)cn2)cc1` was -11.3%; that for `CCOC(=O)C1=C(O)/C(=C/c2ccc(-c3ccccc3)cc2)SC1=Nc1ccc(OC)cc1` was -6%.
With `C/C(=N\OC/C(O)=C(\C#N)c1nc2ccccc2[nH]1)c1ccc(Br)cc1`, the displacement was found to be 46.6%.
Consider `Cc1ccc(S(=O)(=O)Oc2ccc(/C=C3\SC(N)=NC3=O)cc2Br)cc1`, for which the displacement was 1.8%.
The value for `Cc1ccc(/C=C2\SC(N3CCC(C)CC3)=NC2=O)cc1` was -15%; that for `N#C/C(=C\c1ccc(-c2ccc(Cl)c(Cl)c2)o1)C(N)=O` was 7.8%; that for `Cc1ccc(OCC(=O)O/N=C(\N)c2ccncc2)c(C)c1` was 2.5%.
The value for `CN1C(=O)NC(=O)/C(=C/c2ccc(-c3cccc(Cl)c3Cl)o2)C1=O` was 74.5%; that for `O=C(NN1C(=O)/C(=C/c2ccc(O)c(O)c2)SC1=S)c1ccccc1Br` was 73%; that for `CC(C)(CNC(=O)c1cccnc1)CNC(=O)c1cccnc1` was 7.9%.
Take `COc1ccc(CCC(=O)Nc2cc(Cl)cc(Cl)c2)cc1`: the displacement was 0.3%.
The value for `CCOc1ccccc1/C=C1\C(=O)NC(=O)N(c2ccc(Br)c(C)c2)C1=O` was -7.9%.
The value for `O=[N+]([O-])c1ccc(N2CCN(S(=O)(=O)c3ccc(Cl)cc3)CC2)c(C(F)(F)F)c1` was 8.3%; that for `Cc1ccc(OCC(=O)N/N=C\c2ccc(-c3ccc([N+](=O)[O-])cc3)o2)cc1` was 116%.
The value for `O=c1c2ccccc2nc(/C=C/c2cccc([N+](=O)[O-])c2)n1Cc1ccccc1` was 12.9%.
`COc1ccc(Br)cc1Cn1c(=O)[nH]c2cc(C(F)(F)F)ccc21`: the displacement was found to be -5.6%.
The value for `O=C1c2ccccc2C(=O)N1c1ncc(Cc2cccc(C(F)(F)F)c2)s1` was -5.8%; that for `Cc1ccc(C=Nc2ccc(F)cc2)o1` was 4.1%.
The value for `O=CN1CCN(c2nc(-c3ccccc3)c3cc(Cl)ccc3n2)CC1` was 113%; that for `O=C1OC(c2ccc(NC(=O)C(F)(F)F)cc2)(c2ccc(NC(=O)C(F)(F)F)cc2)c2ccccc21` was 4.8%.
Take `CC(=O)Nc1nonc1-c1nc2ccccc2n1Cc1ccccc1`: the displacement was 49.8%.
The value for `Cc1ccc(S(=O)(=O)NCCOc2ccccc2Cl)cc1[N+](=O)[O-]` was 13%.
The value for `CC(=O)NC1=NC(=O)/C(=C\c2ccc(C)o2)S1` was 96%; that for `O=C(NCc1ccc2c(c1)OCO2)c1ccccc1F` was 14.1%; that for `CCOn1c(=O)c(C)[n+]([O-])c2ccccc21` was 14.9%.
The value for `O=C(CSc1ncn[nH]1)c1ccc(Br)cc1` was 8.5%.
`COc1ccc(CSCC(=O)O)cc1C(=O)O`: the displacement is -8.5%.
The value for `CN1C(=O)NC(=O)/C(=C/c2ccc(-c3ccc(Cl)c(Cl)c3)o2)C1=O` was -7.2%; that for `C=CCN1C(=O)/C(=C\c2ccc(-c3cc(Cl)ccc3Cl)o2)SC1=S` was 65.4%; that for `COC(=O)CSc1nc(NC(C)=O)nc(C)c1Br` was 4.5%.

For the origin of these results see PubChem BioAssay AID1240 (Sanford-Burnham Center for Chemical Genomics, 2008).
